The supplement of paper PMC8253809
Several values for one entry are separate records, joined by “and”; a condition that tells them apart may be missing. Identical values can stand only once.

How the values were obtained:
Experiment in all cases: growth inhibition (% activity, log2 RLU normalised to DMSO / staurosporine); higher = more growth inhibition
Conditions in all cases: 33 µM
DIPGX29 = tested on: DIPGX29 (H3.3 K27M diffuse intrinsic pontine glioma line)
Outline: (§1)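 Approved drugs were tested in triplicate at a single final concentration of about 33 μM for 7 days at 37 °C, 5% CO2, on pHGG cell lines and H9-derived neural stem cells. Readout was CellTiter-Glo luminescence, log2-transformed and scaled per plate to % activity between solvent and positive control wells. The median over replicates gives the growth-inhibition value.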

DIPGX37 = tested on: DIPGX37 (H3.3 K27M diffuse intrinsic pontine glioma line)
Outline: as §1

DIPGX7 = tested on: DIPGX7 (H3.3 K27M diffuse intrinsic pontine glioma line)
Outline: as §1

DIPGX9 = tested on: DIPGX9 (diffuse intrinsic pontine glioma line)
Outline: as §1

HGGX39 = tested on: HGGX39 (paediatric high-grade glioma line)
Outline: as §1

HGGX6 = tested on: HGGX6 (H3.3 G34R paediatric high-grade glioma line)
Outline: as §1

HNSC = tested on: HNSC
Outline: as §1

SUDIPGIV = tested on: SUDIPGIV (diffuse intrinsic pontine glioma line)
Outline: as §1

SUDIPGVI = tested on: SUDIPGVI (diffuse intrinsic pontine glioma line)
Outline: as §1

SUDIPGXIII = tested on: SUDIPGXIII (diffuse intrinsic pontine glioma line)
Outline: as §1

Structure (SMILES)	growth inhibition (DIPGX29)	growth inhibition (DIPGX37)	growth inhibition (DIPGX7)	growth inhibition (DIPGX9)	growth inhibition (HGGX39)	growth inhibition (HGGX6)	growth inhibition (HNSC)	growth inhibition (SUDIPGIV)	growth inhibition (SUDIPGVI)	growth inhibition (SUDIPGXIII)
CN(C)c1nc(N(C)C)nc(N(C)C)n1	-3.35%	-1.75%	-1.42%	-3.04%	-3.6%	-3.16%	-5.97%	-3.04%	-2.53%	-0.234%
CC(C)OC(=O)C(C(=O)OC(C)C)=C1SC=CS1	12.7%	6.67%	26.1%	4.32%	8.43%	13.3%	43.7%	16.3%	-3.26%	2.97%
CN(C)C(=N)NC(=N)N	-1.21%	-7.32%	-1.41%	-1.73%	-3.04%	-0.131%	-0.258%	-2.86%	-9.44%	-1.47%
CCCC(CCC)C(=O)O	-0.377% and 2.62%	2.62% and 1.47%	0.168% and 0.662%	-1.7% and -0.864%	1.15% and -1.14%	-4.05% and -2.44%	2.37% and 0.244%	1.52% and 0.0625%	0.818% and -1.61%	0.746% and 0.431%
Clc1ccc(C(c2ccccc2Cl)C(Cl)Cl)cc1 (stereo not given)	-1.94%	-1.47%	-1.72%	-0.6%	-0.428%	-0.0252%	-1.09%	-1.24%	-1.05%	1.43%
N=c1nc(N2CCCCC2)cc(N)n1O	0.473%	-0.191%	0.732%	-0.0641%	-0.0574%	-3.42%	1.05%	-0.657%	1.35%	-1.69%
C[C@@H](O[C@H]1OCCN(Cc2n[nH]c(=O)[nH]2)[C@H]1c1ccc(F)cc1)c1cc(C(F)(F)F)cc(C(F)(F)F)c1	8.42%	0.0612%	5.7%	4.43%	12.5%	7.33%	8.95%	13.5%	5.21%	10.1%
CCOc1nc2cccc(C(=O)OCc3oc(=O)oc3C)c2n1Cc1ccc(-c2ccccc2-c2noc(=O)[nH]2)cc1	0.179%	-1.86%	1.02%	0.141%	0.998%	-2.04%	16.6%	-1.36%	-4.87%	-1.75%
CN(C)CCc1c[nH]c2ccc(CS(=O)(=O)N3CCCC3)cc12	1.96%	3.12%	1.45%	1.71%	2.56%	3.04%	1.98%	0.896%	3.66%	-0.309%
Nc1ccc(S(=O)(=O)Nc2ncccn2)cc1	0.254%	1.69%	0.776%	-0.452%	0.395%	0.228%	1.26%	-0.517%	1.02%	-2.51%
O.O=[Si]=O.O=[Si]=O.O=[Si]=O.O=[Si]=O.[O]=[Mg].[O]=[Mg].[O]=[Mg]	-0.0369%	-0.00885%	-1.3%	0.668%	1.22%	0.613%	-1.22%	0.589%	0.8%	0.62%
C=CC[N+]1([C@H]2C[C@H]3[C@@H]4CC[C@H]5C[C@H](O)[C@@H](N6CCOCC6)C[C@]5(C)[C@H]4CC[C@]3(C)[C@H]2OC(C)=O)CCCC1	-0.303%	-0.692%	1.36%	0.151%	4.24%	1.87%	2.05%	-0.149%	0.535%	1.02%
N[C@@H](Cc1cc(I)c(Oc2ccc(O)c(I)c2)c(I)c1)C(=O)O	3.32%	3.94%	1.41%	2.64%	5.93%	-3.21%	13.2%	14.9%	10.1%	0.729%
O=C(Nc1ccc([N+](=O)[O-])cc1Cl)c1cc(Cl)ccc1O	43.9%	-2.57%	24.1%	2.53%	4.01%	5.02%	7.85%	16.6%	3.13%	61.3%
COCCOC(=O)C1=C(C)NC(C)=C(C(=O)OC/C=C/c2ccccc2)C1c1cccc([N+](=O)[O-])c1 (stereo not given)	2.85%	2.42%	5.44%	5.34%	5.91%	4.61%	5.17%	6.24%	3.03%	0.864%
CCOC(=O)[C@H](CCc1ccccc1)N[C@@H](C)C(=O)N1C(=O)N(C)C[C@H]1C(=O)O	-1.26%	0.599%	-0.344%	-0.304%	-1.03%	-1.84%	1.56%	-1.04%	-1.53%	1.71%
O=C(NCCO[N+](=O)[O-])c1cccnc1	-0.0278%	2.96%	1.16%	1.21%	0.669%	-4.02%	46.8%	0.797%	1.67%	-0.184%
CCCCc1oc2ccccc2c1C(=O)c1cc(I)c(OCCN(CC)CC)c(I)c1	11.5%	3.87%	16.3%	3.8%	8.92%	12.4%	34.9%	6.94%	3.07%	7.05%
COc1ccc(/C=C/C(=O)Nc2ccccc2C(=O)O)cc1OC	-0.16%	2.16%	1.32%	-0.609%	-0.29%	-0.75%	3.65%	0.158%	-5.28%	-1.02%
CCCCCCOC(=O)NC(=N)c1ccc(NCc2nc3cc(C(=O)N(CCC(=O)OCC)c4ccccn4)ccc3n2C)cc1	0.869%	2.08%	1.77%	1.32%	1.62%	2.11%	1.37%	0.438%	2.67%	-16.9%
Cc1ccc(NC(=O)c2ccc(CN3CCN(C)CC3)cc2)cc1Nc1nc(-c2cccnc2)cs1	8.55%	4.57%	8.77%	6.79%	15.1%	9.96%	9.74%	7.78%	9.06%	2.08%
CCC[C@@H]1C[C@@H](C(=O)N[C@@H]([C@H]2O[C@H](SC)[C@H](OP(=O)(O)O)[C@@H](O)[C@H]2O)[C@H](C)Cl)N(C)C1	-4.37%	-1.53%	-1.72%	-1.01%	-2.23%	-2.46%	3.42%	-1.74%	-2.75%	0.327%

Structure (SMILES)	growth inhibition (DIPGX29)	growth inhibition (DIPGX37)	growth inhibition (DIPGX7)	growth inhibition (DIPGX9)	growth inhibition (HGGX39)	growth inhibition (HGGX6)	growth inhibition (HNSC)	growth inhibition (SUDIPGIV)	growth inhibition (SUDIPGVI)	growth inhibition (SUDIPGXIII)
O=C(CCCCCCC(=O)Nc1ccccc1)NO	46.8%	23.9%	51.7%	49.5%	18.5%	33.7%	70.6%	44.9%	38.5%	28%
OC(CCN1CCCCC1)(c1ccccc1)c1ccccc1	-0.46%	1.3%	-0.768%	-0.762%	-0.68%	0.348%	-1.66%	-1.24%	0.131%	1.07%
NNC(=O)c1ccncc1	3.87%	-2.25%	1.93%	0.954%	0.333%	-0.478%	44.1%	3.88%	-2.88%	-0.311%
CC(C)CN(C[C@@H](O)[C@H](Cc1ccccc1)NC(=O)O[C@H]1CO[C@H]2OCC[C@H]21)S(=O)(=O)c1ccc(N)cc1	-2.82%	-0.683%	-0.244%	-0.934%	-1.58%	0.0431%	-4.53%	-3.11%	-1.79%	1.1%
NC(Cc1cc(I)c(Oc2cc(I)c(O)c(I)c2)c(I)c1)C(=O)O (stereo not given)	0.479%	2.96%	-0.171%	1.28%	2.01%	-2.56%	27.8%	10.6%	7.79%	4.24%
CCCc1ncc(C[n+]2ccccc2C)c(N)n1	-4.8%	-1.21%	-0.627%	-2.23%	-2.8%	-3.52%	7.92%	-2.86%	-5.24%	0.241%
COc1ccc2cc(CCC(C)=O)ccc2c1	-3.29%	-0.34%	1.11%	-2.24%	0.174%	-2.89%	31.7%	-0.544%	-8.13%	3.04%
COc1nc(N)nc2c1ncn2[C@@H]1O[C@H](CO)[C@@H](O)[C@@H]1O	-0.0296%	-1.39%	-1.6%	1.18%	2.74%	1%	-1.01%	0.63%	0.545%	-2.52%
Nc1ccc(/N=N/c2ccccc2)c(N)n1	-3.96%	-2.54%	0.481%	-3.38%	-1.17%	-3.08%	9.5%	-2.91%	-4.45%	1.45%
CC1(C)Cc2c(-c3ccccc3)c(-c3ccc(Cl)cc3)c(CC(=O)O)n2C1	1.89%	3.9%	3.38%	1.48%	2.51%	-0.994%	8.73%	1.41%	1.99%	1.12%
NCCc1ccc(O)c(O)c1	-0.86%	1.63%	-0.591%	0.714%	0.908%	-1.23%	5.73%	1.26%	0.907%	-1.27%
CCCSc1ccc2[nH]c(NC(=O)OC)nc2c1	7.72%	7.1%	6.94%	11.9%	15.5%	7.25%	61.3%	19%	-3.32%	4.87%
C[C@H]1C[C@@H]2[C@H]([C@@H](O)C[C@@]3(C)[C@H]2CC[C@]3(O)C(=O)CO)[C@@]2(C)C=CC(=O)C=C12	-0.195%	0.838%	-1.93%	2.66%	-0.0158%	-2.28%	-1.14%	5.2%	-0.182%	1.59%
COc1cc(C(=O)NC2CCCNC2)cc(OC)c1OC (stereo not given)	0.123%	2%	0.49%	0.203%	2.37%	-3.35%	6.28%	1.23%	0.918%	-1.95%
O=C1CCc2ccc(OCCCCN3CCN(c4cccc(Cl)c4Cl)CC3)cc2N1	4.57%	3.86%	4.16%	4.55%	5.69%	3.13%	22%	4.8%	4.51%	14.8%
CCN1CCCC1CNC(=O)c1cc(S(N)(=O)=O)ccc1OC (stereo not given)	1.2%	3.95%	2.35%	1.38%	2.29%	0.912%	1.32%	0.319%	3.68%	0.786%
O=C(O)c1ccc(NC(=O)[C@H](Cc2ccc(O)cc2)NC(=O)c2ccccc2)cc1	-3.5%	-1.5%	-2.53%	-1.13%	-2.55%	-0.845%	-2.41%	-2.35%	0.761%	-0.558%
C#C[C@]1(O)CC[C@H]2[C@@H]3CCc4cc(O)ccc4[C@H]3CC[C@@]21C	0.982%	1.91%	0.741%	0.29%	0.261%	2.48%	0.451%	-1.64%	1.36%	0.6%
CCCOc1ccc2[nH]c(NC(=O)OC)nc2c1	6.12%	5.82%	6.31%	9.95%	7.33%	9.96%	66.6%	11.4%	-1.9%	3.23%
OC1(c2ccc(Cl)c(C(F)(F)F)c2)CCN(CCCC(c2ccc(F)cc2)c2ccc(F)cc2)CC1	22.5%	-5.49%	5.28%	-1.11%	4.1%	4.08%	71.6%	4.36%	-7.48%	51.7%
O=C1c2ccccc2C(=O)C1c1ccccc1	-0.501%	-1.03%	-0.877%	-0.146%	1.52%	0.118%	-1.43%	0.701%	0.683%	0.357%
